Results filed as inconclusive are left out. Calls of active or inactive are those of the source. Rule for the calls, unless noted: active = hit-call score of the fitted dose curve at least 0.9, where 1 is the maximum; inactive = score below 0.9.
Columns and labels:
[1] = ACEA_ER_80hr: ACEA Biosciences xCELLigence Real-Time Cell Analysis on Estrogen Receptor Agonism for Proliferation (AID 2282667; active = hit-call score of the fitted dose curve at least 0.9, where 1 is the maximum); details: T47D proliferation, impedance (xCELLigence), 80 h
Summary of the method: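 Impedance readout (RT-CES) of T47D proliferation at 80 h post-dose; gain of signal vs DMSO baseline. Compounds: 8 conc, 1:4 serial, top 100 uM final, ≤0.5% DMSO; biological duplicate.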

[2] = target: CCAAT/enhancer-binding protein beta (Homo sapiens) (UniProt P17676); assay: ATG_C_EBP_CIS: Attagene CIS-FACTORIAL HepG2 Assay for human CCAAT/Enhancer Binding Protein (C/EBP) beta (AID 2282927); details: HepG2 Attagene cis-factorial transcription factor reporter; actives raise or lower the signal
Summary of the method: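 Following a 24 h incubation with test chemical, transfected HepG2 cells yielded RNA whose reporter transcripts were quantified by RT-PCR and fluorescent capillary electrophoresis, with DMSO serving as baseline for bidirectional fitting.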

[3] = ATG_CMV_CIS: Attagene CIS-FACTORIAL HepG2 Assay for human CMV (Internal Marker) (AID 2282928); details: HepG2 CMV promoter reporter, transcription factor profiling; actives raise or lower the signal;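 note: endpoint acts as a background internal control marker rather than a target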
Summary of the method: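 CMV internal-marker background readout in transiently transfected HepG2 cells bearing cis-regulated reporter units. Reporter mRNA is measured 24 h after dosing by RT-PCR and capillary electrophoresis, with bidirectional fitting against DMSO.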

[4] = target: Aryl hydrocarbon receptor (Homo sapiens) (UniProt P35869); assay: ATG_Ahr_CIS: Attagene CIS-FACTORIAL HepG2 Assay for human Aryl Hydrocarbon Receptor (Ahr) (AID 2282930); details: HepG2 AhR cis-factorial reporter transcription; actives raise or lower the signal
Summary of the method: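 Values derive from bidirectional fitting against DMSO negative control. Underlying signal: cis-element reporter mRNA in transiently transfected HepG2, harvested 24 h post-dose and measured by RT-PCR plus capillary electrophoresis.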

[5] = ATG_AP_2_CIS: Attagene CIS-FACTORIAL HepG2 Assay for human Activator Protein 2 (AP-2) (AID 2282932); details: HepG2 AP-2 cis-reporter, Attagene transcription factor profiling; actives raise or lower the signal
Summary of the method: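 HepG2 cells were transiently transfected with multiple cis-promoter reporter transcription units and dosed for 24 h. Reporter mRNA was measured by RT-PCR with capillary electrophoresis fluorescence; bidirectional fits relative to DMSO baseline.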

[6] = ATG_BRE_CIS: Attagene CIS-FACTORIAL HepG2 Assay for human Bone Morphogenetic Protein (BMP) Response Element (BRE) (AID 2282933); details: HepG2 BMP response element reporter, Attagene transcription factor profiling; actives raise or lower the signal
Summary of the method: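 Fluorescence-labelled reporter cDNA fragments, separated by capillary electrophoresis, gave the signal for this component of a 52-readout multiplex. HepG2 cells were transfected, exposed to chemicals for 24 h, and compared with DMSO using bidirectional fitting.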

[7] = target: Retinoic acid receptor alpha (Homo sapiens) (UniProt P10276); assay: ATG_DR5_RAR_CIS: Attagene CIS-FACTORIAL HepG2 Assay for human Retinoic Acid Receptor Alpha (RARE), DR5 submotif (AID 2282934); details: HepG2 Attagene cis-factorial RARE DR5 reporter, mRNA; actives raise or lower the signal
Summary of the method: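 Endpoint fitted in both directions relative to DMSO as negative control. It reflects DR5 cis-element reporter mRNA induction in transiently transfected HepG2 cells, measured 24 h after dosing through RT-PCR and fluorescent capillary electrophoresis.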

[8] = target: Transcription factor E2F1 (Homo sapiens) (UniProt Q01094); assay: ATG_E2F_CIS: Attagene CIS-FACTORIAL HepG2 Assay for human E2F Transcription Factor 1 (AID 2282935); details: HepG2 Attagene cis-reporter, E2F reporter RNA transcripts; actives raise or lower the signal
Summary of the method: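 HepG2 cells transiently transfected with multiplexed cis-element reporter units, dosed for 24 h. Reporter mRNA measured by RT-PCR, 6-FAM primer-extension labeling, HpaI digestion and capillary electrophoresis; bidirectional fit versus DMSO baseline.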

[9] = ATG_E_Box_CIS: Attagene CIS-FACTORIAL HepG2 Assay for human Enhancer Box (E-box) (AID 2282936); details: HepG2 E-box cis-reporter transcription, actives raise or lower the signal
Summary of the method: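 HepG2 cells transiently transfected with multiplexed cis-element reporter units sensing endogenous transcription factor activity; 24 h compound exposure. Reporter mRNA measured by RT-PCR, 6-FAM primer extension, HpaI digestion and capillary electrophoresis; bidirectional fit versus DMSO.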

[10] = ATG_M_61_CIS: Attagene CIS-FACTORIAL HepG2 Assay for M61 Transcription Factor (Internal Marker) (AID 2282937); details: HepG2 Attagene CIS-FACTORIAL M61 internal marker reporter; actives raise or lower the signal
Summary of the method: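 Endogenous transcription factor activity in HepG2 is read through transiently transfected cis-element reporter units. After 24 h dosing, RNA undergoes reverse transcription, PCR and primer extension with 6-FAM before capillary electrophoresis; DMSO-referenced bidirectional fit.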

[11] = ATG_EGR_CIS: Attagene CIS-FACTORIAL HepG2 Assay for human Early Growth Response 1 (EGR1) (AID 2282938); details: HepG2 Attagene CIS-FACTORIAL EGR reporter mRNA; actives raise or lower the signal
Summary of the method: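 Activity is taken as induction or loss of reporter mRNA versus DMSO, fitted bidirectionally. Transcripts from cis-regulated reporter units in transiently transfected HepG2 were measured after 24 h by RT-PCR with capillary electrophoresis.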

[12] = ATG_M_19_CIS: Attagene CIS-FACTORIAL HepG2 Assay for M19 Transcription Factor (Internal Marker) (AID 2282939); details: HepG2 Attagene CIS-FACTORIAL M19 internal marker reporter; actives raise or lower the signal
Summary of the method: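 HepG2, MRTU transient transfection, 24 h dosing. Total RNA → RT-PCR → 6-FAM primer extension → HpaI digest → CE fluorescence. Bidirectional curve fit, DMSO negative control.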

[13] = ATG_ERE_CIS: Attagene CIS-FACTORIAL HepG2 Assay for Estrogen Response Element (ERE) (AID 2282940); details: HepG2 ERE cis-reporter, Attagene RNA transcript; actives raise or lower the signal
Summary of the method: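 After a 24 h chemical treatment, RNA from reporter-transfected HepG2 cells is reverse-transcribed, PCR-amplified and fluorescently labelled. Fragments separated by capillary electrophoresis give reporter signal; DMSO serves as negative control.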

[14] = target: Hepatocyte nuclear factor 3-beta (Homo sapiens) (UniProt Q9Y261); assay: ATG_FoxA2_CIS: Attagene CIS-FACTORIAL HepG2 Assay for human Forkhead box A2 (FOXA2) (AID 2282942); details: HepG2 cis-reporter transcription factor activity, 24 h; actives raise or lower the signal
Summary of the method: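 Reporter transcript induction is measured by fluorescence after capillary electrophoresis of RT-PCR products from HepG2 cells exposed 24 h. Cis-regulated reporter units report endogenous factor activity; curves fitted both directions against DMSO.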

[15] = ATG_FoxO_CIS: Attagene CIS-FACTORIAL HepG2 Assay for human Forkhead box O (FoxO) (AID 2282943); details: HepG2 Attagene cis-reporter, FoxO element, mRNA; actives raise or lower the signal
Summary of the method: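 Values reflect reporter mRNA induction or loss in HepG2 cells 24 h post-dosing, fitted bidirectionally with DMSO as negative control and baseline. Detection used RT-PCR and fluorescence capillary electrophoresis.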

[16] = ATG_GATA_CIS: Attagene CIS-FACTORIAL HepG2 Assay for human GATA Binding Protein (AID 2282944); details: HepG2 GATA cis-element reporter, Attagene multiplex mRNA; actives raise or lower the signal
Summary of the method: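 Cells: HepG2, transiently transfected with cis-regulated reporter transcription units. Exposure: 24 h. Detection: RT-PCR plus capillary electrophoresis of FAM-labeled fragments. Analysis: bidirectional, DMSO as baseline.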

[17] = ATG_DR4_LXR_CIS: Attagene CIS-FACTORIAL HepG2 Assay for human Liver X Receptor (LXR), DR4 submotif (AID 2282929); details: HepG2 Attagene DR4 cis-reporter, mRNA transcription; actives raise or lower the signal
Summary of the method: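 Fluorescence intensity of labelled reporter cDNA fragments, separated by capillary electrophoresis, gives the signal. HepG2 cells bearing cis-regulated reporter constructs were treated 24 h; activity fitted bidirectionally relative to DMSO negative control.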

[18] = ATG_Ets_CIS: Attagene CIS-FACTORIAL HepG2 Assay for human Erythroblast Transformation Specific (ETS) (AID 2282941); details: HepG2 ETS cis-reporter transcription, actives raise or lower the signal
Summary of the method: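 HepG2 cells transfected with multiple cis-regulated reporter units measuring endogenous ETS-driven transcription, 24 h after dosing. Reporter mRNA quantified by RT-PCR with capillary electrophoresis; bidirectional fit relative to DMSO.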

[19] = ATG_AP_1_CIS: Attagene CIS-FACTORIAL HepG2 Assay for human Activator Protein 1 (AP-1) (AID 2282931); details: HepG2 Attagene cis-factorial AP-1 reporter mRNA; actives raise or lower the signal
Summary of the method: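 Multiplexed HepG2 reporter assay, 24 h dosing. mRNA induction detected by RT-PCR plus capillary electrophoresis. Activity fitted in both directions against DMSO.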

Measured: outcome

Chain of Transcription factor E2F1 (Homo sapiens) (Q01094 whole entry, looked up): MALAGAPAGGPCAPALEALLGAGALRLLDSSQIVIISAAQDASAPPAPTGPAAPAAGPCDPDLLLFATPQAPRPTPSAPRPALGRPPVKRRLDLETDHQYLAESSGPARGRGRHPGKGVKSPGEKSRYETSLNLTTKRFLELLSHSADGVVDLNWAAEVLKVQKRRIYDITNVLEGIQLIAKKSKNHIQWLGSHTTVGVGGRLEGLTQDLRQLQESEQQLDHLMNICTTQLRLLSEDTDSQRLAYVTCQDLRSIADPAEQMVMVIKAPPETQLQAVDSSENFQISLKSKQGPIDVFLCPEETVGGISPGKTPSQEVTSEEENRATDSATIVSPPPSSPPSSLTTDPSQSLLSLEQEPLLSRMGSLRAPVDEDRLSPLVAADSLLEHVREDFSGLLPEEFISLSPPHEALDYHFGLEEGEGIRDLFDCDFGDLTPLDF
Chain of Hepatocyte nuclear factor 3-beta (Homo sapiens) (Q9Y261 whole entry, looked up): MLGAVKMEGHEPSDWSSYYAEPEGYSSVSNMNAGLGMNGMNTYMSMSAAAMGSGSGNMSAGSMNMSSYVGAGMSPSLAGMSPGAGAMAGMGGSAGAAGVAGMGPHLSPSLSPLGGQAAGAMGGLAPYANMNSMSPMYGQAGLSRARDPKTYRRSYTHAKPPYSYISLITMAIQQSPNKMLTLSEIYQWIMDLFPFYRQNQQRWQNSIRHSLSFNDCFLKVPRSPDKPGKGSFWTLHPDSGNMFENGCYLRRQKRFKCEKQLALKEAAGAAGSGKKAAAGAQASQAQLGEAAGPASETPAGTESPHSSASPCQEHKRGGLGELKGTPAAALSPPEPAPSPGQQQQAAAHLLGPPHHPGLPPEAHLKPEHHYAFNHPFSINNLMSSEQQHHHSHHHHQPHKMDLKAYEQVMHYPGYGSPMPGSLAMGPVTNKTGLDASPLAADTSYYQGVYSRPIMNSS
Chain of CCAAT/enhancer-binding protein beta (Homo sapiens) (P17676 whole entry, looked up): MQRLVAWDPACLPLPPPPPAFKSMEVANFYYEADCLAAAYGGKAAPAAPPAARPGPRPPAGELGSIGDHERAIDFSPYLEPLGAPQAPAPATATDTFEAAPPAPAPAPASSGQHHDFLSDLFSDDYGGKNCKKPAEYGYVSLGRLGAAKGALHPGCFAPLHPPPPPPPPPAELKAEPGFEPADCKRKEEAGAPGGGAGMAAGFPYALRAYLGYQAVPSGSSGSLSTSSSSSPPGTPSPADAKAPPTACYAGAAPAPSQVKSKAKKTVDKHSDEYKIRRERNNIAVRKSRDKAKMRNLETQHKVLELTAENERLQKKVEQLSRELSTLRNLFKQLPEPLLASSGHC
Chain of Aryl hydrocarbon receptor (Homo sapiens) (P35869 whole entry, looked up): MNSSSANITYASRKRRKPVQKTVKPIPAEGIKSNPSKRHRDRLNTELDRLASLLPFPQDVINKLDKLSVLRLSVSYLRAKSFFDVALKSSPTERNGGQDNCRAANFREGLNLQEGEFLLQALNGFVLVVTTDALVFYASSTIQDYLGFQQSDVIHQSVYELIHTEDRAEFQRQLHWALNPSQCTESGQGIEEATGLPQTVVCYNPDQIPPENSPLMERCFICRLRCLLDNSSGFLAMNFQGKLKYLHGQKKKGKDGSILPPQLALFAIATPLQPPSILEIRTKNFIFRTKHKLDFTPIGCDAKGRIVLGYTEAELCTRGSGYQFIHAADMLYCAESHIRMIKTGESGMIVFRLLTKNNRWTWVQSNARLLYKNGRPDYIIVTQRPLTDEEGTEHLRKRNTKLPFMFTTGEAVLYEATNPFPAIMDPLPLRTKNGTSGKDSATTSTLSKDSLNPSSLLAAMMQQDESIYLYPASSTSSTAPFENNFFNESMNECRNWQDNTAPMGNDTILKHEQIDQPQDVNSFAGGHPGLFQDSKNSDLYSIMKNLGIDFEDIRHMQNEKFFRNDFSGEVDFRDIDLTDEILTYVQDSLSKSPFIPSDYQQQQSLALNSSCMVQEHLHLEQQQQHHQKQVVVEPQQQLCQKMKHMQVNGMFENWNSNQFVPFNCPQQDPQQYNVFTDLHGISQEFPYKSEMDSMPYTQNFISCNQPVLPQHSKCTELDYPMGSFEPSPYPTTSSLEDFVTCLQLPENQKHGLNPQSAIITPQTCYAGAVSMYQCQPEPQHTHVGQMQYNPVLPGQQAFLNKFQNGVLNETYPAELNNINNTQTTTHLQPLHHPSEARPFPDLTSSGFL
Chain of Retinoic acid receptor alpha (Homo sapiens) (P10276 whole entry, looked up): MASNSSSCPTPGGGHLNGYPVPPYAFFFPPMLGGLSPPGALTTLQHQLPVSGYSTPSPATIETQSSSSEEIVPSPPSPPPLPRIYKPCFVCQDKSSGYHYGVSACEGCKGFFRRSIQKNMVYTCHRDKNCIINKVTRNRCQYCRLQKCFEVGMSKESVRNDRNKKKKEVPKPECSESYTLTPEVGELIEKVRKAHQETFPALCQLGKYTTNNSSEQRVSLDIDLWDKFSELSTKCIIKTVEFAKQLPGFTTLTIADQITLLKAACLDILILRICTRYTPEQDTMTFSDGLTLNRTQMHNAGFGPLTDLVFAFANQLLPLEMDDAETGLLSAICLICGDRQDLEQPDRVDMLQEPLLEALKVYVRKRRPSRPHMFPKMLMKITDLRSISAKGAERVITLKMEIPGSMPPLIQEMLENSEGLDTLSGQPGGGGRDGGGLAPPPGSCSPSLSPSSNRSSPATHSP

Cc1cc(C)n(CO)n1
not listed: [17] | [18] | [19]
inactive: all other assays above

CCCCC(CC)COC(=O)/C=C/c1ccc(OC)cc1 (stereo not given)
not listed: [19]
inactive: all other assays above

CCc1cccc(C)c1N
inactive: all assays above

CN(C)Cc1cc(CN(C)C)c(O)c(CN(C)C)c1
inactive: all assays above

CC(=O)OCC=C(C)C
not listed: [18]
inactive: all other assays above

— PubChem BioAssay (EPA / NIEHS)
